ROS inducer: ROS inducers in U2OS cancer cells, primary screen, cell-based, H2DCF-DA fluorescence | U2OS ROS induction | ROS induction (% of piperlongumine), % at 10 µM | 2% of 46,000 active | AID 624156, 2012; in the data active = ROS induction above about 79%, passing the limit was not always enough
Hits are given with their value. Many of the other results were omitted from the sample, so hits are more common in it than they were.

How did COc1ccc(OC)c(C2c3cccn3CCN2C(=S)NC(C)(C)C)c1 (stereo not given) do in these assays?
ROS inducer: inactive

How did Cc1ccc(-c2nn(CCC(=O)O)cc2/C=C2\SC(N)=NC2=O)cc1 do in these assays?
ROS inducer: inactive

What do the screens show for `C[C@@H]1CN([C@@H](C)CO)C(=O)Cc2cc(NS(=O)(=O)c3cccs3)ccc2O[C@@H]1CN(C)C(=O)NC1CCCCC1`?
ROS inducer: inactive

Results for CC(C)(C)c1ccc(C(=O)N2CCCc3ccccc32)cc1 ?
ROS inducer: inactive

How did C[C@H]1CN([C@@H](C)CO)C(=O)c2cccc(NC(=O)c3cnccn3)c2O[C@H]1CN(C)Cc1ccc(Cl)c(Cl)c1 do in these assays?
ROS inducer: inactive

How did O=C(NCc1ccc(S(=O)(=O)NCCN2CCOCC2)s1)c1ccccc1 do in these assays?
ROS inducer: inactive

What do the screens show for `C[C@@H]1CCCCO[C@H](CN(C)C(=O)CCCN(C)C)[C@@H](C)CN([C@H](C)CO)C(=O)c2cc(NC(=O)Nc3ccc(C(F)(F)F)cc3)ccc2O1`?
ROS inducer: inactive

Results for NC1=NC(=O)/C(=C/c2ccc(I)o2)S1 ?
ROS inducer: 141

How did C[C@H](CO)N1C[C@H](C)[C@H](CN(C)C(=O)Nc2ccc(F)cc2)Oc2ncc(-c3cccc(C(F)(F)F)c3)cc2C1=O do in these assays?
ROS inducer: 91

How did CN(CC(=O)C1=C(c2ccc(Br)cc2)C(=O)c2ccccc2C1=O)c1ccccc1 do in these assays?
ROS inducer: inactive

What do the screens show for `C[C@@H]1CN([C@H](C)CO)C(=O)c2cc(NC(=O)Nc3ccc(C(F)(F)F)cc3)ccc2O[C@H]1CN(C)C(=O)Nc1ccc2c(c1)OCO2`?
ROS inducer: inactive

Results for CCOc1cc(C)c(S(=O)(=O)NCCN2CCOCC2)cc1C ?
ROS inducer: inactive

Results for O=C(OCCNc1c(F)c(F)nc(F)c1F)c1ccccc1 ?
ROS inducer: inactive

How did C[C@H]1CN([C@@H](C)CO)C(=O)Cc2cc(NS(=O)(=O)c3ccccc3)ccc2O[C@H]1CN(C)Cc1ccccc1 do in these assays?
ROS inducer: inactive

What do the screens show for `C[C@@H]1CN([C@H](C)CO)C(=O)c2cc(NC(=O)c3ccncc3)ccc2O[C@@H]1CN(C)S(=O)(=O)c1ccc(F)cc1`?
ROS inducer: inactive

How did CC(=O)Oc1ccc2occ(C(=O)c3ccc(Br)s3)c2c1 do in these assays?
ROS inducer: inactive

What do the screens show for `CCC(C)OC(=O)C(C)Oc1ccc2c3c(c(=O)oc2c1)CCC3` (stereo not given)?
ROS inducer: inactive

Results for O=C(CCCn1c(=O)c2cccn2c2ccccc21)NC1CCCc2ccccc21 (stereo not given) ?
ROS inducer: inactive

What do the screens show for `Cc1cnn(CCCNC(=O)NC23CC4CC(CC(C4)C2)C3)c1`?
ROS inducer: inactive

What do the screens show for `COc1ccc(CN(C)C[C@H]2Oc3ccc(NC(=O)CCN4CCOCC4)cc3C(=O)N([C@H](C)CO)C[C@H]2C)cc1`?
ROS inducer: inactive

Results for COc1ccc2nc3[nH]nc(NC(=O)Cc4ccccc4OC)c3cc2c1 ?
ROS inducer: inactive

Results for C[C@H]1CN([C@@H](C)CO)C(=O)c2cc(NS(=O)(=O)c3cccs3)ccc2O[C@@H]1CN(C)S(=O)(=O)c1ccc(Cl)cc1 ?
ROS inducer: inactive

Results for CCCc1cc(NCCc2ccccc2)n2c(nc3ccccc32)c1C#N ?
ROS inducer: 91.9

Results for CCOc1ccc(-c2cc3[nH]c(=O)n(-c4ccccc4C(F)(F)F)c(=O)c3s2)cc1 ?
ROS inducer: inactive

How did C[C@@H]1CCCCO[C@@H](CN(C)C(=O)C2CCCCC2)[C@@H](C)CN([C@H](C)CO)C(=O)c2cc(NS(C)(=O)=O)ccc2O1 do in these assays?
ROS inducer: 90.7

How did Cc1c(Cc2ccc(Cl)cc2)c(=O)n2c([nH]c3ccccc32)c1C#N do in these assays?
ROS inducer: inactive

Results for CC1(C)Cc2c(c(N3CCOCC3)nc3sc4c(NCCN5CCOCC5)ncnc4c23)CS1 ?
ROS inducer: inactive

How did C[C@H](CO)N1C[C@H](C)[C@H](CN(C)Cc2ccc(-c3ccccc3)cc2)Oc2ccc(NS(=O)(=O)c3ccc(Cl)cc3)cc2CC1=O do in these assays?
ROS inducer: 142

How did CC(C)NC(=O)N(C)C[C@@H]1Oc2ncc(-c3cc4ccccc4o3)cc2C(=O)N([C@H](C)CO)C[C@@H]1C do in these assays?
ROS inducer: inactive

What do the screens show for `O=C(CSc1ccccn1)Nc1ccccc1C(F)(F)F`?
ROS inducer: inactive

How did COc1ccc(OC)c(NC(=O)CSc2nc(-c3ccccc3)nc3c2COC(C)(C)C3)c1 do in these assays?
ROS inducer: 77

Results for C[C@H](CO)N1C[C@H](C)[C@H](CN(C)Cc2cccc(C(F)(F)F)c2)Oc2ncc(-c3ccc(F)cc3)cc2C1=O ?
ROS inducer: inactive

Results for O=C(O)[C@H]1O[C@@H](Oc2c(-c3ccccc3)cc(O)c(-c3ccccc3)c2O)[C@H](O)[C@@H](O)[C@@H]1O ?
ROS inducer: inactive

How did COc1ccc(OC)c(C(=O)c2coc3ccc(O)cc23)c1 do in these assays?
ROS inducer: inactive

What do the screens show for `C[C@H](CO)N1C[C@H](C)[C@H](CN(C)C(=O)Nc2ccccc2)Oc2ncc(-c3cccc(C(F)(F)F)c3)cc2C1=O`?
ROS inducer: 98

How did CCc1ccc(NC(=O)CSc2ccc3nnc(-c4ccccn4)n3n2)cc1 do in these assays?
ROS inducer: inactive

How did Cc1ccccc1N1C(=O)NC(=O)/C(=C\c2cn(CC(=O)N3CCOCC3)c3ccccc23)C1=O do in these assays?
ROS inducer: 117

Results for NC(=O)[C@@H]1[C@H]2C(=O)O[C@H](c3ccccc3)[C@H](c3ccccc3)N2[C@H](c2ccccc2OCCO)[C@@]12C(=O)Nc1ccc(C#CC3=CCCCC3)cc12 ?
ROS inducer: inactive

Results for C[C@H](CO)N1C[C@H](C)[C@H](CN(C)Cc2ccc(-c3ccccc3)cc2)Oc2ccc(NS(=O)(=O)c3cccs3)cc2CC1=O ?
ROS inducer: 78

What do the screens show for `COc1ccc(S(=O)(=O)N(C)C[C@H]2Oc3ccc(NC(=O)Nc4cccc5ccccc45)cc3C(=O)N([C@@H](C)CO)C[C@H]2C)cc1`?
ROS inducer: inactive

How did CCC1=Nc2ccc(Br)cc2C(c2ccccc2)N1CC(=O)NN (stereo not given) do in these assays?
ROS inducer: inactive

How did CCOC(=O)c1c(NC(=O)c2nc3ncccn3n2)sc2c1CCCC2 do in these assays?
ROS inducer: inactive

How did COC(=O)c1sc2nc(C)cc(C(F)(F)F)c2c1N do in these assays?
ROS inducer: inactive

How did C[C@@H]1CN([C@H](C)CO)C(=O)Cc2cc(NS(=O)(=O)c3ccccc3)ccc2O[C@H]1CN(C)Cc1ccc(C(F)(F)F)cc1 do in these assays?
ROS inducer: 217

How did c1ccc(Oc2ncnc3sc4c(c23)CCCC4)cc1 do in these assays?
ROS inducer: inactive

How did O=C(CSc1nc2ccccc2s1)c1ccc2c(c1)OCCO2 do in these assays?
ROS inducer: inactive

How did COc1cc(C)c(Br)cc1S(=O)(=O)NCc1ccco1 do in these assays?
ROS inducer: inactive

What do the screens show for `C=C(C(=O)O)[C@@H]1CC[C@@]2(C)CC[C@@H](O)C(=C)C2C1` (stereo not given in full)?
ROS inducer: inactive

What do the screens show for `O=C(/C=C/c1ccccc1)Nc1ncnc2sc3c(c12)CCC3`?
ROS inducer: inactive

How did COC(=O)c1cc(NC(=O)COc2c(C)cc(C)cc2Cl)cc(C(=O)OC)c1 do in these assays?
ROS inducer: inactive

Results for C[C@H](CO)N1C[C@H](C)[C@H](CN(C)Cc2ccc(C(F)(F)F)cc2)Oc2ccc(NS(=O)(=O)c3ccccc3)cc2CC1=O ?
ROS inducer: inactive

How did COC(=O)CCCCCCC(=O)N/N=C/[C@H](O)[C@@H](O)[C@H](O)[C@H](O)CO do in these assays?
ROS inducer: inactive

Assay outcomes deposited in PubChem BioAssay by Broad Institute.
